Results filed as inconclusive are left out. Active and inactive are the calls of the source. How the source made its calls, unless noted: active means hit-call score of the fitted dose curve at least 0.9, where 1 is the maximum; inactive means score below 0.9.
Key:
[1] = ACEA_ER_80hr: ACEA Biosciences xCELLigence Real-Time Cell Analysis on Estrogen Receptor Agonism for Proliferation (AID 2282667; active means hit-call score of the fitted dose curve at least 0.9, where 1 is the maximum); settings: T47D proliferation, impedance (xCELLigence), 80 h
How it was run: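 Estrogen-driven proliferation is captured as electrode impedance in T47D cells 80 h after compound addition. Test articles ran at 8 concentrations, 1:4 dilutions from 100 uM final, in two replicate plates.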

[2] = APR_HepG2_CellCycleArrest_24hr: Apredica 24-hour HepG2 Assay for Cell Cycle Arrest (AID 2282905); settings: imaging, actives raise or lower the signal;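 further: cell cycle arrest scored as ratio of 2N to 4N nuclear DNA content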
How it was run: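 HepG2 cells were exposed to compounds at 0.39–200 uM (ten concentrations, duplicate) in 0.5% v/v DMSO for 24 hr. After formaldehyde fixation and Triton permeabilization, Hoechst 33342-stained nuclei were imaged at 20x; DNA content was quantified, with bidirectional fitting against DMSO.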

[3] = APR_HepG2_NuclearSize_24hr: Apredica 24-hour HepG2 Assay for Nuclear Size (AID 2282907); settings: high-content imaging, actives raise or lower the signal
How it was run: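 HepG2 human liver cells were exposed for 24 hr to compounds at 0.39–200 uM (ten concentrations, duplicate) in 0.5% v/v DMSO. They were then formaldehyde-fixed, Triton-permeabilized and Hoechst 33342-stained, and nuclear diameter was imaged at 20x. Bidirectional fits were made against DMSO.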

[4] = APR_HepG2_CellLoss_24hr: Apredica 24-hour HepG2 Assay for Cell Loss (AID 2282908); settings: high-content imaging;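 on AC50: fit in both directions so a hit may be cell loss or gain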
How it was run: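 Compounds were tested at 0.39–200 uM in duplicate with 0.5% v/v DMSO final. Cells were then fixed in 3.7% formaldehyde, Hoechst 33342 nuclei were imaged at 20x by HCS, and cell number was fitted bidirectionally against DMSO.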

[5] = APR_HepG2_MicrotubuleCSK_24hr: Apredica 24-hour HepG2 Assay for Microtubule CSK Stabilty (AID 2282909); settings: HepG2 microtubule cytoskeleton imaging, actives raise or lower the signal
How it was run: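 HepG2 cells exposed 24 h to compounds at 0.39–200 uM (duplicate, 0.5% v/v DMSO final), then fixed, permeabilized and immunostained for alpha-tubulin with Hoechst 33342. Cytoskeleton imaged at 20x; bidirectional fit versus DMSO baseline.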

[6] = APR_HepG2_MitoticArrest_24hr: Apredica 24-hour HepG2 Assay for Mitotic Arrest (AID 2282910); settings: high-content imaging, actives raise or lower the signal
How it was run: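 Compounds are dosed onto HepG2 cells across ten concentrations up to 200 uM for 24 hr. Cells are then fixed in 3.7% formaldehyde, permeabilised, and labelled for phospho-histone H3 and nuclei; images are scored by cell cycle analysis and fitted bidirectionally relative to DMSO.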

[7] = APR_HepG2_MitoMembPot_24hr: Apredica 24-hour HepG2 Assay for Mitochondrial Membrane Potential (AID 2282911); settings: imaging, actives raise or lower the signal
How it was run: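 Mitochondrial dye uptake (MitoTracker Red CMXRos, 250 nM, 30 min pre-fixation) in HepG2 after 24 hr compound exposure, 0.39–200 uM; ArrayScan images at 20x, activity fitted in both directions relative to DMSO.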

[8] = APR_HepG2_MitoMass_24hr: Apredica 24-hour HepG2 Assay for Mitochondrial Mass (AID 2282912); settings: high-content imaging, actives raise or lower the signal
How it was run: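 Human HepG2 liver cells were exposed for 24 hr to compounds at 0.39–200 uM (duplicates, 0.5% v/v DMSO final). They were stained live with 250 nM MitoTracker Red CMXRos for 30 min, fixed in 3.7% formaldehyde, and imaged by HCS fluorescence; signals were fitted bidirectionally against DMSO.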

[9] = APR_HepG2_p53Act_24hr: Apredica 24-hour HepG2 Assay for p53 Activation (AID 2282913); settings: high-content imaging, actives raise or lower the signal;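 further: p53 protein immunofluorescence averaged per cell in HepG2 with Hoechst nuclei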
How it was run: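 Following 24 hr dosing of HepG2 at 0.39–200 uM, the cells undergo formaldehyde fixation, Triton permeabilization and multiplexed antibody labeling that includes p53 (Cy5). Signal from the imaging is referenced to DMSO solvent controls.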

[10] = APR_HepG2_CellLoss_72hr: Apredica 72-hour HepG2 Assay for Cell Loss (AID 2282915); settings: high-content imaging
How it was run: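 Cell number comes from Hoechst 33342-labelled nuclei, imaged at 20x after 3.7% formaldehyde fixation. Dosing was 0.39–200 uM, ten concentrations in duplicate, 0.5% DMSO final, for 72 h. Bidirectional fit relative to DMSO baseline.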

[11] = APR_HepG2_P-H2AX_72hr: Apredica 72-hour HepG2 Assay for H2AX Phosphorylation (AID 2282916); settings: imaging, actives raise or lower the signal;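 further: phospho-histone H2A.x immunostain intensity per cell marking DNA damage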
How it was run: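 HepG2 human liver cells were exposed for 72 hr to compounds at 0.39–200 uM (10 concentrations, duplicate per plate) in 0.5% v/v DMSO. Fixed, permeabilized cells were immunolabeled for phospho-histone H2A.x with Hoechst 33342 and imaged by HCS fluorescence; bidirectional fit versus DMSO.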

[12] = APR_HepG2_P-H2AX_24hr: Apredica 24-hour HepG2 Assay for H2AX Phosphorylation (AID 2282920); settings: high-content imaging, actives raise or lower the signal
How it was run: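 Human HepG2 liver cells, treated 24 hr with test chemicals (0.39–200 uM, final DMSO 0.5% v/v), are fixed and co-stained for phospho-H2A.x and c-Jun with Hoechst. Imaged intensity is fitted in both directions against DMSO controls.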

[13] = APR_HepG2_StressKinase_72hr: Apredica 72-hour HepG2 Assay for Stress Kinase (AID 2282921); settings: HepG2 stress kinase (phospho-c-Jun) imaging, actives raise or lower the signal
How it was run: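 Cells were exposed for 72 h to ten concentrations (0.39–200 uM, duplicate) at 0.5% v/v DMSO final, then fixed with 3.7% formaldehyde, permeabilized and immunostained for phospho-c-Jun (Cy3 secondary) with Hoechst nuclear counterstain.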

[14] = APR_HepG2_StressKinase_24hr: Apredica 24-hour HepG2 Assay for Stress Kinase (AID 2282922); settings: HepG2 stress kinase (phospho-c-Jun) imaging, actives raise or lower the signal
How it was run: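 HepG2, 24 hr dosing, 0.39–200 uM in duplicate, 0.5% DMSO; formaldehyde fix (3.7%), 0.5% Triton X-100; anti-phospho-c-Jun + Cy3 secondary, Hoechst counterstain; ArrayScan imaging; bidirectional curve fit vs DMSO baseline.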

[15] = APR_HepG2_p53Act_72hr: Apredica 72-hour HepG2 Assay for p53 Activation (AID 2282923); settings: high-content imaging, actives raise or lower the signal;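 further: average cellular p53 protein immunofluorescence intensity in HepG2 cells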
How it was run: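 Cells were dosed for 72 hr with compounds at 0.39–200 uM in duplicate (final DMSO 0.5% v/v), then fixed in 3.7% formaldehyde, permeabilized with Triton X-100 and immunostained for p53 (Cy5) with Hoechst 33342 nuclear counterstain.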

[16] = APR_HepG2_NuclearSize_72hr: Apredica 72-hour HepG2 Assay for Nuclear Size (AID 2282925); settings: high-content imaging, actives raise or lower the signal
How it was run: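 HepG2; cpd 0.39–200 uM, 10 conc, duplicate; 72 h; DMSO 0.5% v/v; fix 3.7% formaldehyde 30 min RT; Triton permeabilization; Hoechst 2 ug/mL; HCS imaging 20x; nuclear diameter; gain/loss fit vs DMSO.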

Measured: AC50

Cc1cccc(N)c1
inactive: all assays above

CCOP(=S)(Oc1ccc([N+](=O)[O-])cc1)c1ccccc1 (stereo unspecified)
active: [4] 41.1 µM | [10] 27.7 µM
not listed: [9] | [15]
inactive: all other assays above

c1cc2c3c(cccc3c1)CC2
inactive: all assays above

CCOP(=S)(OCC)SCSCC
active: [1] 19.7 µM | [2] 114 µM | [12] 107 µM
not listed: [9] | [15]
inactive: all other assays above

O=[N+]([O-])c1ccccc1
inactive: all assays above
